# Screens (PubChem)
# Hits are enriched below; roughly 4.3% of the tested compounds scored in any of these assays.
# PfHsp40 rescue: rescue of PfHsp40-mediated yeast toxicity; 0.68% of 340,000 active; AID 504582; S. cerevisiae expressing PfHsp40, growth rescue, ATP luminescence; growth rescue, % at 12.5 µM; in the data active = growth rescue above about 28%, passing the limit was not always enough; inconclusive = no clear call, values can overlap the other calls;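 note: yeast W303a lacking pdr1 and pdr3 grown in galactose medium; growth measured after three days at 30 °C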
# MazEF act: increases E. coli MazEF RNase cleavage of RNA; P0AE70; FAM/BHQ RNA-DNA oligo cleavage fluorescence, 5 h; activation, % at 20 µM; 0.32% of 350,000 active; in the data active = activation above about 50%
# Target sequence (P0AE70 whole entry, looked up): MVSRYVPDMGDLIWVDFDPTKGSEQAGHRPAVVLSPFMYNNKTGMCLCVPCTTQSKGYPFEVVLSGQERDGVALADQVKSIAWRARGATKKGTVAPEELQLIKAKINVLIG
# BoNT-F LC inh: inhibitors of Botulinum neurotoxin F light chain protease; Multiplex microsphere protease cleavage assay, flow cytometry; inhibition, % at 10 µM; 0.22% of 360,000 active; in the data active = inhibition above about 35%, passing the limit was not always enough; inconclusive = no clear call, values can overlap the other calls; note: plate controls were buffer without enzyme for full effect and enzyme alone for no effect
# Bead autofluor: compound fluorescence in toxin protease inhibitor counterscreen; compound autofluorescence counterscreen, microsphere flow cytometry; hits give high values; fluorescence intensity (concentration not given with the values); 3.1% of 360,000 active; in the data active = fluorescence intensity above about 16000; inconclusive = no clear call, values can overlap the other calls
# Anthrax LF prot: blocks Bacillus anthracis lethal factor protease | multiplex microsphere protease cleavage assay, LF | inhibition, % at 10 µM | 0.12% of 360,000 active; note: plate controls were buffer without enzyme for full effect and enzyme alone for no effect
# BoNT-A LC inh2: BoNT A light chain protease inhibition; multiplex microsphere protease substrate cleavage, flow cytometry; AID 588499; inhibition, % at 10 µM; 0.17% of 360,000 active; note: plate controls were buffer without enzyme for full effect and enzyme alone for no effect
# * = called active by the depositor; ? = inconclusive; nt = not tested or not shown. Cut-off read from the data, not from the text of the source, unless noted: active = inhibition above about 30%; inconclusive = no clear call, values can overlap the other calls; inactive = below that.
SMILES,PfHsp40 rescue,MazEF act,BoNT-F LC inh,Bead autofluor,Anthrax LF prot,BoNT-A LC inh2
COc1cc(-c2noc(CCCC(=O)Nc3ccc(C(N)=O)cc3)n2)cc(OC)c1OC,nt,7,-4,5575,3,0
CCC(C)(C)n1nnnc1C(C(C)C)N(Cc1cccnc1)Cc1ccco1 (stereo unspecified),0,-7,0,3446,-8,0
COc1ccc(Cl)cc1C(=O)CSc1nnnn1C1CCCC1,32*,-11,-3,6001,-5,1
COc1ccc(CCNC(=O)c2cc(S(=O)(=O)N3CCc4ccccc43)ccc2F)cc1OC,nt,3,-3,3532,5,-1
Cc1cccc(/C=C/c2onc(C)c2S(=O)(=O)N2CCC(C(=O)NC(C)C)CC2)c1,3,10,-1,6184,2,-1
COc1cccc(OC)c1NC(=O)Cn1nc(C)c2ccccc2c1=O,2,11,-15,4061,-3,0
Cc1cc2c(cc1C)NC(CC(=O)NCc1ccccc1)C(=O)N2 (stereo unspecified),-1,10,2,23973*,2,2
CCC(=O)NCc1c(Cl)cccc1-n1cccc1,0,-1,10,19934*,-11,6
O=C(C1CC1)N1CCC(C(O)(c2ccccc2)c2ccccc2)CC1,0,4,4,21864*,-2,?
COc1ccccc1OCC(=O)Nc1c2c(nn1-c1ccccc1)CS(=O)(=O)C2,-1,-2,8,4366,-4,2
CCOC(=O)c1sc(-c2ccccn2)nc1C,2,1,-3,3986,-6,-1
Cc1cc(C2CCCCC2)n(O)c(=O)c1,?,-13,2,5863,0,0
COc1ccccc1NC(=O)N1CCN(c2ccnc3cc(Cl)ccc23)CC1,0,2,-4,4787,-7,0
Cc1cc(C)c(N=Cc2c(O)c3ccccc3oc2=O)c(C)c1,66*,10,?,4286,-2,-3
Cc1oc2ccc(OC(=O)N3CCOCC3)cc2c1C(=O)OC(C)C,0,7,-5,23451*,-5,-2
CC1(C)CC(=O)C(C2C3=C(CC(C)(C)CC3=O)Oc3ccccc32)=C(O)C1 (stereo unspecified),0,-4,3,2857,0,0
CC(C)(C)c1ccc(C(=O)N2CCC2(C)C(=O)NS(=O)(=O)c2ccc(C#N)cc2)cc1 (stereo unspecified),nt,nt,-12,4012,-9,0
CN(C)c1ccc(-c2noc(C3CCN(S(=O)(=O)c4ccc(C(=O)O)cc4)CC3)n2)cc1,1,-8,4,22586*,-4,?
C=CCn1c(SCC(=O)Nc2ccc3c(c2)OCCO3)nnc1-c1ccco1,1,6,1,16334*,-3,-1
COc1ccc(CCN2C(=O)NC(NS(=O)(=O)c3ccc(NC(C)=O)cc3)(C(F)(F)F)C2=O)cc1OC (stereo unspecified),0,5,-2,2713,-2,0
CN1CCN(C(=O)CN(Cc2ccccc2)S(C)(=O)=O)CC1,-2,-1,0,22469*,1,0
COc1ccc(CCNC(=O)c2cc(-c3ccccc3)c(N3CCOCC3)s2)cc1OC,5,2,-7,6846,-3,0
CC1(C(=O)NC2CCCCCCC2)CCC(=O)N1Cc1cccnc1 (stereo unspecified),0,1,-4,10199,-6,-2
NC(N)=NS(=O)(=O)c1ccc(NC(=S)NC(=O)c2ccncc2)cc1,-1,10,-9,3866,-8,-3
O=C(Oc1ccc2c(=O)c(Oc3ccc4ccccc4c3)coc2c1)c1cncc(Br)c1,0,-11,36*,4480,1,0
SMILES,PfHsp40 rescue,MazEF act,BoNT-F LC inh,Bead autofluor,Anthrax LF prot,BoNT-A LC inh2
CCc1nc(NC(=O)NS(=O)(=O)c2ccccc2C(=O)OC)nc(OC)n1,-1,-3,-2,2539,1,0
CC1=C(C(=O)N2CCCCC2)C2(CCC(C)CC2)OC1=O (stereo unspecified),-1,2,-5,6437,-3,0
COc1ccc(CNC(=O)N[C@@H](CC(C)C)C(=O)O)cc1OC,-1,11,-15,?,-2,-1
Cc1ccc(N(CC(O)CN2C(=O)NC(C)(C)C2=O)S(=O)(=O)c2ccc(C)cc2)cc1 (stereo unspecified),0,-4,-6,4407,-3,1
Cn1c(N)c(C(=O)COC(=O)/C=C/c2ccc(S(=O)(=O)N3CCOCC3)cc2)c(=O)n(C)c1=O,0,8,0,3990,0,1
O=C(CCCNC(=O)c1ccc(Cl)cc1)OCc1cccc(Br)c1,277*,1,12,5163,-2,-1
O=C(O)CCCN1C(=O)/C(=C/c2ccc(-c3nc4ccccc4s3)o2)SC1=S,-1,-9,1,2489,40*,30*
COc1ccc(C(O)c2nc(-c3cc4ccccc4o3)cs2)cc1 (stereo unspecified),nt,nt,-2,3751,-5,0
CC(C)COc1cccc(C(=O)N(CC(=O)Nc2ccccc2C(F)(F)F)Cc2ccco2)c1,2,-1,-15,3394,-2,0
O=C(Nc1nccs1)C1CC(=O)N(c2ccccc2Cl)C1 (stereo unspecified),0,1,1,23519*,1,-1
Cc1ccccc1-c1nc(S(=O)(=O)c2ccc(Br)cc2)c(NCc2cccnc2)o1,0,-11,0,20211*,-3,1
Cc1nc(NC(=O)c2ccc(Br)s2)sc1C(=O)N(C)C,3,0,-2,16535*,1,?
N=c1c(S(=O)(=O)c2ccc(Cl)cc2)cc2c(=O)n3ccccc3nc2n1Cc1cccnc1,-2,81*,4,4951,-2,1
Cn1c(=O)c2c(nc(CN3CCN(C(=O)c4ccco4)CC3)n2Cc2ccccc2)n(C)c1=O,-1,5,-5,2228,3,0
O=C(O)c1cccc(Oc2ccc(C(=O)O)c([N+](=O)[O-])c2)c1,1,-1,-1,3577,-3,0
Cc1nnc(SCC(=O)NCc2ccc3c(c2)OCO3)s1,0,10,-4,7650,-4,-1
CCN(C[C@H]1N[C@@](C)(C(=O)OC)[C@H]2C(=O)N(Cc3ccccc3)C(=O)[C@@H]12)S(=O)(=O)c1ccccc1,1,1,6,3949,-3,0
C1CCC(n2nnnc2CN2CCCC2)CC1,0,2,-3,23839*,0,-1
CN1C(=O)S/C(=C\c2ccccc2OCc2ccc(C(=O)O)cc2)C1=O,0,11,3,2193,1,0
CCOc1ccc(OCC)c(NC(=O)CSc2nc3ccccc3c(=O)n2C)c1,-1,7,2,22042*,0,0
O=C(CNCCC1=CCCCC1)Nc1ccccc1N1CCCCC1,-1,-7,-11,17116*,-8,-3
Cc1ccccc1NC(NC(=O)OCCn1c([N+](=O)[O-])cnc1C)C(Cl)(Cl)Cl (stereo unspecified),-1,3,4,1929,-1,0
O=C(CSCc1cccc(Cl)c1)NCc1ccc2c(c1)OCO2,6,5,3,21289*,-6,2
